ROMK mod: modulators of human ROMK potassium channel | P48048 | Tet-inducible ROMK, thallium flux fluorescence; actives lie on both sides | B-score at 10 µM | 130,000 tested, 2% active;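 active = signal ratio slope over the read window, or its plate-corrected B-score, at least 3 SD from the plate mean, either direction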;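 note: B-score of the F/F0 ratio slope over 7 to 12 s after thallium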
Target sequence (P48048 whole entry, looked up): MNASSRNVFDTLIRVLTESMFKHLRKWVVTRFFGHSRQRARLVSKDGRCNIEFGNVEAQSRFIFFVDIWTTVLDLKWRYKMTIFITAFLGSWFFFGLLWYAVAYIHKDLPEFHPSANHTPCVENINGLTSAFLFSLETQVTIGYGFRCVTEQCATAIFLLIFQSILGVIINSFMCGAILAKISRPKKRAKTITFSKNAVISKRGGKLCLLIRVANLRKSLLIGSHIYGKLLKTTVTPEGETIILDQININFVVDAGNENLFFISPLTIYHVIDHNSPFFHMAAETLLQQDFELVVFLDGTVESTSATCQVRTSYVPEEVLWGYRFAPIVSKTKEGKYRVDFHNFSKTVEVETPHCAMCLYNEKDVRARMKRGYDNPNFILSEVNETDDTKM
Arbovirus anti: blocks arbovirus infection | arbovirus infection cell-based antiviral screen | inhibition, % at 10 µM | 200,000 tested, 0.37% active; in the data active = inhibition above about 30%
KCC2 mod: modulators of human KCC2 chloride dependent transport; KCC2 cells, thallium flux FluoZin-2 fluorescence; B-score of Tl+ flux slope (higher = more flux/activation; lower = inhibition) at 10 µM; 190,000 tested, 2.2% active; AID 1456;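 active = thallium flux slope and its plate-corrected score both differing from the plate sample mean at a set confidence after two filtering rounds, in either direction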;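 note: slope of fluorescence scaled to starting intensity during 10 to 20 s after thallium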
HSV replic up: increases HSV replication in cells. HSV replication augmentation in cells, fold increase. 220,000 tested, 0.005% active. maximum fold increase; in the data active = maximum fold increase above about 1.5; inconclusive = no clear call, values can overlap the other calls; tested in PC3 cells
Measles CPE: protection of cells from measles virus; Measles virus-infected cells, CPE protection, absorbance; protection (pct of control), % at 4 µM; 140,000 tested, 1.5% active; in the data active = protection mostly above about 24%, no sharp cut-off; inactive = mostly below about 26%
KCC2 sec1: confirmation of human KCC2 transport modulators. shares compounds with KCC2 mod. HEK293-KCC2, thallium flux, FluoZin2 fluorescence; hits give high values. normalised thallium flux (F/F0 slope) at 10 µM. 3,700 tested, 15% active;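 active = thallium flux slope above the same plate's solvent-only control mean plus 3 SD; inconclusive = the two replicate wells disagree; inactive = no significant difference from solvent-only control wells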
KCC2 bumet counter: bumetanide-insensitive thallium flux in KCC2 cells with ouabain, counter-screen | shares compounds with KCC2 mod | HEK293-KCC2 + bumetanide/ouabain, thallium flux FluoZin2; hits give high values | normalized thallium flux at 10 µM | 3,700 tested, 49% active;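 active = thallium entry rate above the same plate's blocked-transporter control wells by more than 3 SD; inconclusive = the two repeat wells disagree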;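 note: raw slope of fluorescence over initial fluorescence between 10 and 20 s after thallium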
KCC2 secondary2: confirmation of human KCC2 transport modulators. shares compounds with KCC2 mod. HEK293-KCC2, thallium flux FluoZin2 fluorescence; actives lie on both sides; F/F0 rise rate, 10–20 s post-thallium. normalized thallium flux at 10 µM. 3,700 tested, 23% active;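 active = thallium flux slope more than 3 SD above or below the plate's solvent-only control mean, mostly below; inconclusive = the two repeat wells disagreed; inactive = no significant shift from solvent-only controls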
HEK293 Tl flux: counter-screen for KCC2 modulators: effect in parental HEK293 cells. shares compounds with KCC2 mod. thallium flux FluoZin2, ouabain; baseline-ratio fluorescence slope, 10–20 s after thallium. thallium flux rate (normalised fluorescence) at 10 µM. 3,700 tested, 46% active. AID 1716;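 active = thallium flux rate significantly above the same plate's solvent-only control wells, beyond their mean plus 3 SD; inconclusive = the two replicate wells gave conflicting results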
KCC2 ouabain: KCC2 (human) modulation, ouabain retest; shares compounds with KCC2 mod; HEK293-KCC2, thallium flux FluoZin2 fluorescence; bidirectional: low = inhibitor, high = activator; raw Tl+ flux slope (below DMSO = inhibition, above = activation) at 10 µM; 3,700 tested, 48% active;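 active = thallium flux slope beyond 3 SD from same-plate DMSO control mean in most replicates, usually higher, sometimes lower; inconclusive = repeat tests gave conflicting results; inactive = no significant difference from controls in most replicates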;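 note: slope of initial-normalized fluorescence between seconds 10 and 20 after thallium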
HEK293 Tl flux2: acts in parental HEK cells, second KCC2 counter-screen; shares compounds with KCC2 mod; HEK293 parental, thallium flux FluoZin-2 fluorescence slope; thallium flux slope at 10 µM; 3,700 tested, 33% active;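 active = thallium flux slope above the same plate's solvent-control mean plus 3 SD in both duplicate wells; inconclusive = duplicate wells that disagreed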;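 note: run without ouabain in cells lacking the KCC2 cotransporter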
Each line names hits and unclear results; the compound was inactive in the other large screens (follow-up assays come after a bar, where shown). Hits are enriched below; roughly 4% of the tested compounds scored in any of these assays.

O=S(=O)(c1ccc(F)cc1)N1CCC(O)(c2ccc3c(c2)OCO3)CC1	KCC2 mod -4.3 (no result: ROMK mod) | KCC2 sec1 inactive | KCC2 bumet counter inactive | KCC2 secondary2 inactive | HEK293 Tl flux inactive | KCC2 ouabain 0.015 | HEK293 Tl flux2 inactive
S=C(NCCc1ccccn1)Nc1ccc(Cl)cc1Cl	none (no result: Measles CPE)
COc1ccc(N(CC(=O)N2CCc3ccccc32)S(=O)(=O)c2c(C)noc2C)cc1	none (no result: KCC2 mod)
O=C(O)CC/C(=C\c1ccc(N2CCCC2)c([N+](=O)[O-])c1)c1nc2ccccc2s1	Arbovirus anti 54, KCC2 mod -8.5 (no result: Measles CPE) | KCC2 sec1 inactive | KCC2 bumet counter inactive | KCC2 secondary2 0.02 | HEK293 Tl flux inactive | KCC2 ouabain 0.011 | HEK293 Tl flux2 inactive
Cc1cc(=O)[nH]c(SCC(=O)Nc2nnc(SCc3ccccc3)s2)n1	KCC2 mod -4.8 (no result: Measles CPE) | KCC2 sec1 inactive | KCC2 bumet counter inactive | KCC2 secondary2 0.025 | HEK293 Tl flux 0.0048 | KCC2 ouabain 0.015 | HEK293 Tl flux2 0.0083
CCc1ccnc(NS(=O)(=O)c2ccc3c(c2)CCO3)c1	none (no result: ROMK mod, Arbovirus anti, Measles CPE)
Cn1cccc1CC(=O)NNC(=S)NC(=O)c1ccc(F)cc1	none (no result: ROMK mod, Arbovirus anti, Measles CPE)
Cc1ccc(-n2nc(C)c(=O)c(-c3ccccc3)c2NC(=O)C(C)C)cc1	none (no result: ROMK mod, Arbovirus anti, Measles CPE)
O=S(=O)(c1ccc(Cl)c(NC(=S)Nc2cccc(O)c2)c1)N1CCOCC1	none
Cc1ccc(-n2nnnc2SCC(=O)NC2CCCc3ccccc32)cc1 (stereo unspecified)	KCC2 mod -4.6 | KCC2 sec1 inactive | KCC2 bumet counter 0.0033 | KCC2 secondary2 0.026 | HEK293 Tl flux inconclusive | KCC2 ouabain 0.014 | HEK293 Tl flux2 inactive
COc1cc(C(=O)NNC(=S)NC(=O)c2ccc(Cl)cc2)cc(OC)c1OC	KCC2 mod 13 | KCC2 sec1 0.017 | KCC2 bumet counter 0.028 | KCC2 secondary2 inactive | HEK293 Tl flux 0.017 | KCC2 ouabain 0.033 | HEK293 Tl flux2 0.012
O=c1cc(N=Nc2ccc(Cl)cc2)[nH]c(=O)[nH]1	none (no result: ROMK mod, Arbovirus anti, Measles CPE)
Cn1nccc1C(=O)OCC(=O)Nc1nc(-c2ccccc2)cs1	KCC2 mod -5.3 (no result: ROMK mod) | KCC2 sec1 inactive | KCC2 bumet counter inactive | KCC2 secondary2 0.022 | HEK293 Tl flux inactive | KCC2 ouabain inactive | HEK293 Tl flux2 inactive
CCCCn1c(=O)[nH]c(=O)c2c1nc(-c1ccc(C)c([N+](=O)[O-])c1)n2CC	none (no result: KCC2 mod, Measles CPE)
Cc1cc(C)nc(SCc2nnc(SCC(=O)Nc3nc(-c4ccccc4)cs3)n2C)n1	none
O=C(NC1CCCCCC1)C1CCN(c2nc3ccccc3o2)CC1	Measles CPE 32.3 (no result: KCC2 mod, HSV replic up) | KCC2 sec1 inactive | KCC2 bumet counter inactive | KCC2 secondary2 inconclusive | HEK293 Tl flux inactive | KCC2 ouabain 0.0181 | HEK293 Tl flux2 inactive
O=C(Nc1ccc(-c2nc3cc(NC(=O)c4cccs4)ccc3o2)cc1)c1cccs1	none (no result: ROMK mod)
CCC(=O)c1ccc(OCC(=O)NCC2(N3CCCCC3)CCCCC2)cc1	none (no result: Measles CPE)
CCOc1cc(N(CC)CC)ccc1/C=C(/C#N)c1nc2ccccc2[nH]1	none (no result: ROMK mod, KCC2 mod, HSV replic up) | KCC2 sec1 0.0077 | KCC2 bumet counter -0.0033 | KCC2 secondary2 inactive | HEK293 Tl flux inconclusive | KCC2 ouabain 0.0081 | HEK293 Tl flux2 inactive
CCN(CC(=O)NC(C)(C)C)C(=O)C(c1ccccc1)c1ccccc1	none (no result: Measles CPE)
O=C(NN=C(Cc1ccccc1)Cc1ccccc1)C1CC1	none (no result: Measles CPE)
Cc1ccc(C(=O)/C=C\NCc2ccccc2)cc1	none (no result: KCC2 mod)
CCc1cccc(CC)c1NC(=S)NCCc1ccc(O)c(O)c1	none (no result: Measles CPE)

Screening data as filed in PubChem.
